The campaign covered roughly 310,000 compounds. About 2,200 (0.71%) showed an effect of 50% or more. The effect is printed as a negative number. Only a selection was taken, and strong results are over-represented in it overall.
Target: human ether-à-go-go-related gene (hERG) potassium channel (human, UniProt Q12809)
Test: primary screen, population patch clamp on CHO cells stably expressing hERG; higher = less effect of the substance

Sequence of human ether-à-go-go-related gene (hERG) potassium channel (Q12809 whole entry, looked up): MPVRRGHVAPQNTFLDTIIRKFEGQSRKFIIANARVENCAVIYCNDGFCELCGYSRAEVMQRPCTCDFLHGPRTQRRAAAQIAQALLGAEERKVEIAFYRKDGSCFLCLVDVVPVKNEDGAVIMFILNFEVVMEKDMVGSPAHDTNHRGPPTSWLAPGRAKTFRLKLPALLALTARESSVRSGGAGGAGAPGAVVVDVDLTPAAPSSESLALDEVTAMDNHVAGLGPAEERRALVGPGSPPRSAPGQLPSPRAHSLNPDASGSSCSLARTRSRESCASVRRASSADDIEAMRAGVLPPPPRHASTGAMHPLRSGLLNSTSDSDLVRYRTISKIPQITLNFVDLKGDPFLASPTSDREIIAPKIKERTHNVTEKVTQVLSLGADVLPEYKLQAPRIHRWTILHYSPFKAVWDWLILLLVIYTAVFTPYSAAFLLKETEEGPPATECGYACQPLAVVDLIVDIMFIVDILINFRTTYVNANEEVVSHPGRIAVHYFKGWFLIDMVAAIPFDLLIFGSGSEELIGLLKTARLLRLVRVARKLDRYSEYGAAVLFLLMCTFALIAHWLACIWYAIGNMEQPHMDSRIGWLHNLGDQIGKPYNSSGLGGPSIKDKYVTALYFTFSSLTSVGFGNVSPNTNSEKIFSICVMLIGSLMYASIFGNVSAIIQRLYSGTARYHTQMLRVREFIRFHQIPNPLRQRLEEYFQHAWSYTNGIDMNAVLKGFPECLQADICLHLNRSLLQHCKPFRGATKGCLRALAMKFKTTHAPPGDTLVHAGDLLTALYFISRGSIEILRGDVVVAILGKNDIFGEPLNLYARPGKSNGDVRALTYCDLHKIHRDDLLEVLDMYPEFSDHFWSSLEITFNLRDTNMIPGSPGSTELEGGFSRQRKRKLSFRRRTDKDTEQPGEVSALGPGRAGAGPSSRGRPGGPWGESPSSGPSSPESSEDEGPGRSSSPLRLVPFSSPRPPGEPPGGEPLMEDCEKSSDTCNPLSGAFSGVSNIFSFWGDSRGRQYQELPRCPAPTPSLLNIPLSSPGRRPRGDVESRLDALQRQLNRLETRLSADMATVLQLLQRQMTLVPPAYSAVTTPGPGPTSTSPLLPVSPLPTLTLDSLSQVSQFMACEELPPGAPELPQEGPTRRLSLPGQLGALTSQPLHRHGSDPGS

Point of comparison: `N=C1/C(=C/c2ccc(OCc3ccccc3F)cc2)C(=O)N=C2SC(CC(=O)N3CCOCC3)=NN12`, “hERG current change (%, negative = inhibition) at 1uM” value 12.2%. Against it:
- Oc1c(Br)cc(/C=N/n2c(-c3ccccc3)n[nH]c2=S)c(Br)c1O — higher, 17.1%
- COc1ccc(OCC(O)CN(C2CCCCC2)C2CCCCC2)cc1.Cl (stereo not drawn) — lower, -37.9%
- CC(C)CN(CC(C)C)CC(O)COc1ccc([N+](=O)[O-])cc1.Cl (stereo not drawn) — lower, -52.1%
- COc1ccc(OCC(O)CNC(=O)/C=C/c2cccc([N+](=O)[O-])c2)cc1 (stereo not drawn) — higher, 14.8%
- CCCCN(CCCC)CC(O)COc1ccc(Br)cc1 (stereo not drawn) — lower, -43.6%
- CCCN(CCC)CC(O)COc1ccc([N+](=O)[O-])cc1 (stereo not drawn) — lower, -81.4%
- Cl.O=[N+]([O-])c1ccc(OCC(O)CNC2CCCC2)cc1 (stereo not drawn) — lower, -30.3%
- O=[N+]([O-])c1ccc(OCC(O)CN(CCO)CCO)cc1 (stereo not drawn) — lower, -16.9%
- Cc1nccn1CC(O)COc1ccc([N+](=O)[O-])cc1 (stereo not drawn) — lower, -41.3%
- COC(=O)c1ccc(OCC(O)CN(CC(C)C)CC(C)C)cc1 (stereo not drawn) — lower, 6.51%
- O=[N+]([O-])c1ccc(OCC(O)CN(C2CCCCC2)C2CCCCC2)cc1 (stereo not drawn) — lower, -80.4%
- CC(C)N(C(=O)/C=C/c1cccc([N+](=O)[O-])c1)C(C)C — lower, 7.97%
- COc1ccc(OCC(O)CN(C)C(=O)/C=C/c2cccc([N+](=O)[O-])c2)cc1 (stereo not drawn) — lower, -56.7%
- CCOc1ccccc1NC(=O)CSc1nc2ccccc2c(=O)n1CC1CCCO1 (stereo not drawn) — lower, -35.6%
- Cc1c(=O)n(OCc2ccccc2)c2ccccc2[n+]1[O-] — lower, 9.46%
- Oc1cnn(-c2ccccc2)c1 — lower, 5.96%
- CC(=O)NC(CC(=O)OCc1ccc([N+](=O)[O-])cc1)c1ccccc1 (stereo not drawn) — lower, -27%
- COCCNC(=O)CSc1nc2sccc2c(=O)n1-c1ccccc1 — higher, 16.6%
- CCn1c(NC(=O)C(C)C)c2ccccc2nc1=O — lower, 2.18%
- COc1cc(C)nc(N(C)S(=O)(=O)c2ccccc2Cl)n1 — lower, 7.72%
- CCN(CC)S(=O)(=O)c1cccc(C(=O)Nc2ccccc2)c1 — lower, -0.175%
- CCN(CC)S(=O)(=O)c1cccc(NC(=O)c2ccc(C#N)cc2)c1 — lower, 3.29%
- CCN(CC)S(=O)(=O)c1cccc(C(=O)Nc2ccc(C#N)cc2)c1 — lower, -74%
- COC(=O)CSC(C(=O)Nc1ccc(C)c(C)c1)c1ccccc1 (stereo not drawn) — lower, -4.33%
- O=C(Cn1ccc([N+](=O)[O-])n1)N1CCCCCC1 — higher, 13.1%
- COC(=O)c1ccc(/C=N/NC(=O)C2CC(=O)N(c3ccc(F)cc3)C2)cc1 (stereo not drawn) — higher, 16.8%
- COC(=O)c1nn(-c2cccc(C(F)(F)F)c2)ccc1=O — lower, 8.73%
- COc1ccc(/C=N/NC(=O)c2cccnc2)cc1CN1CCc2cc(OC)c(OC)cc2C1C (stereo not drawn) — lower, 1.82%
- COc1ccc(/C=N/NC(=O)c2ccc(F)cc2)cc1CN1CCc2cc(OC)c(OC)cc2C1C (stereo not drawn) — lower, -99.1%
- COc1ccc(C(=O)N/N=C/c2ccc(OC)c(CN3CCc4cc(OC)c(OC)cc4C3C)c2)cc1 (stereo not drawn) — lower, -85.1%
- COc1ccc(/C=N/NC(=O)c2cc(OC)c(OC)c(OC)c2)cc1CN1CCc2cc(OC)c(OC)cc2C1C (stereo not drawn) — lower, -21.9%
- COc1ccc(C(=O)N/N=C/c2ccc(OC)c(CN3CCCc4ccccc43)c2)cc1 — lower, -6.65%
- COc1ccc(/C=N/NC(=O)c2ccccc2[N+](=O)[O-])cc1CN1CCc2cc(OC)c(OC)cc2C1C (stereo not drawn) — lower, -10.4%
- Cc1cccc([C@@H]2[C@@H]3C(=O)N(Cc4ccccc4)C(=O)[C@@H]3[C@]3(Cc4ccccc4)C(=O)N(c4cccc(F)c4)C(=O)N23)c1 — lower, 9.13%
- COc1cc(/C=C2/SC(=S)N(CC(=O)O)C2=O)ccc1OC(=O)c1ccco1 — lower, 7.62%
- CCC(Sc1nc(N)c(NC(=O)c2ccc(OC)c(OC)c2)c(=O)[nH]1)C(=O)OC (stereo not drawn) — lower, -5.41%
- CCC(NS(=O)(=O)c1cccs1)c1ccc(C)cc1 (stereo not drawn) — lower, 8.69%
- O=[N+]([O-])c1cccc2c(N3CCCC3)ccnc12 — lower, -84.4%
- O=C(c1cc(F)c(F)cc1Cl)N1CCN(c2ccc([N+](=O)[O-])c3ncccc23)CC1 — lower, -53.6%
- O=[N+]([O-])c1ccc(N2CCCC2)c2ncccc12 — lower, 2.1%
- O=[N+]([O-])c1ccc(N2CCOCC2)c2cccnc12 — lower, -7.04%
- Cc1ccc(S(=O)(=O)N2CCN(c3ccc([N+](=O)[O-])c4cccnc34)CC2)cc1 — lower, 7.53%
- O=C(c1ccccc1F)N1CCN(c2ccc([N+](=O)[O-])c3ncccc23)CC1 — lower, -38.7%
- O=[N+]([O-])c1cccc2c(N3CCOCC3)ccnc12 — lower, 10%
- O=[N+]([O-])c1ccc(N2CCN(S(=O)(=O)c3ccccc3)CC2)c2cccnc12 — lower, -75.6%
- O=C(c1ccccc1F)N1CCN(c2ccc([N+](=O)[O-])c3cccnc23)CC1 — lower, -13.2%
- COc1cc(NC(=O)C2CC(=O)N(Cc3ccco3)C2)cc(OC)c1 (stereo not drawn) — lower, 2.39%
- CC/C(=N\NC(=O)c1ccc(N2CCCC2=O)cc1)c1ccccc1 — lower, 10.8%
- Cc1ccc2nc(SC(C)C(=O)NC3CCCc4ccccc43)[nH]c2c1 (stereo not drawn) — lower, 11.6%
- CC1(c2ccc([N+](=O)[O-])cc2)NC(=O)N(CC(=O)Nc2ccc(N3CCCCC3)cc2)C1=O (stereo not drawn) — higher, 14.8%
- Cc1ccc(-n2ncc3c2CCCC3NC(=O)c2cnccn2)cc1C (stereo not drawn) — lower, 10.3%
- CCOc1ccc(C(C)NC(=O)Cc2ccccc2)cc1OCC (stereo not drawn) — lower, 10.8%
- O=C(Cn1nc(C(F)(F)F)cc1C1CC1)Nc1ccccc1F — higher, 16.1%
- COCCN1CC(=O)N2C(c3cccc(C)c3)c3[nH]c4ccccc4c3C[C@H]2C1=O (stereo partly drawn) — lower, 1.07%
- COc1cc2c3nnc(-c4ccc(F)cc4)c-3cn(Cc3ccc(F)cc3)c2cc1OC — lower, -5.13%
- COc1ccc(Cn2cc3c(-c4ccc(F)cc4)nnc-3c3cc(OC)c(OC)cc32)cc1 — lower, -75.6%
- COc1cc2c3nnc(-c4ccc(F)cc4)c-3cn(Cc3ccc(C)cc3)c2cc1OC — higher, 13.5%
- Cc1cc(C)n(Cc2ccccc2)c(=O)c1S(=O)(=O)c1ccccc1 — lower, 3.34%
- COC(=O)C(C)Sc1nnc(SC(C)C(=O)OC)s1 (stereo not drawn) — higher, 23%
- O=C(N/N=C/c1cccc([N+](=O)[O-])c1O)C(O)(c1ccccc1)c1ccccc1 — higher, 18.6%
- O=C(N/N=C/c1cc(Cl)cc([N+](=O)[O-])c1O)C(O)(c1ccccc1)c1ccccc1 — lower, -62.4%
- O=C(N/N=C/c1cc([N+](=O)[O-])cc([N+](=O)[O-])c1O)C(O)(c1ccccc1)c1ccccc1 — lower, 0.978%
- CSc1cccc(NS(=O)(=O)c2ccc(F)cc2)c1 — lower, 7.73%
- COCCCNC(=O)CC(C)c1ccccc1 (stereo not drawn) — lower, 8.27%
- Cn1c2ccccc2n2c(=O)c(=O)n(CC(=O)N3CCCc4ccccc43)nc12 — lower, -1.27%
- CCCCCCn1c(=O)[nH]c2c(c1=O)CCC2 — lower, 11.6%
- CCOC(=O)Cn1c2c(c(=N)c3c1CCC3)CCCC2.Cl — higher, 12.8%
- CCOC(=O)Cn1c2c(c(=N)c3c1CCC3)CCC2.Cl — lower, 10.2%
- CCCn1c2c(c(=N)c3c1CCC3)CCCC2.I — lower, 6.36%
- CCCn1c2c(c(=N)c3c1CCC3)CCC2.I — lower, 8.15%
- Br.CCCCCCCCCn1c2c(c(=N)c3c1CCC3)CCC2 — lower, -65.5%
- Br.CCCCCCn1c2c(c(=N)c3c1CCC3)CCC2 — lower, -54%
- Br.CCn1c2c(c(=N)c3c1CCC3)CCC2 — lower, 6.51%
- Br.CCn1c2c(c(=N)c3c1CCC3)CCCC2 — lower, 4.22%
- Br.CCCCCCCCn1c2c(c(=N)c3c1CCC3)CCCC2 — lower, -84.6%
- Br.CCCCCCCCCCn1c2c(c(=N)c3c1CCC3)CCC2 — lower, -71.7%
- CCCCn1c2c(c(=N)c3c1CCC3)CCC2.I — lower, 5.32%
- CC(=O)n1cc(/C=N/NC(=O)c2cccc(O)c2)c2ccccc21 — higher, 13.7%
- CC(CC(=O)O)CC(=O)NNC(=O)c1cccc(Br)c1 (stereo not drawn) — lower, 8.72%
- C/C(N)=C(/C#N)C(=O)COC(=O)CCSc1ccccc1Cl — lower, 12.1%
- CCN(c1ccccc1)S(=O)(=O)c1ccc(Cl)c(C(=O)NCC2CCCO2)c1 (stereo not drawn) — lower, 2.1%
- O=C(C1CCN(C2CCN(C/C(Cl)=C/c3ccccc3)CC2)CC1)N1CCOCC1 — lower, -33.8%
- CN1CCN(C(c2ccc(C(F)(F)F)cc2)c2ccc3cccnc3c2O)CC1 (stereo not drawn) — lower, 7.36%
- CCC1Oc2nc(SC)nnc2-c2ccccc2N1C(=O)c1ccccc1 (stereo not drawn) — lower, 11.8%
- COC(=O)C1=C(C)Nc2nc3ccccc3n2C1c1ccccc1F (stereo not drawn) — lower, 8.31%
- Cc1cc(CNC(=O)CC2C(=O)NCCN2CC(C)(C)C)nn1C (stereo not drawn) — lower, 10.4%
